Rows were chosen to be rich in hits. Some 8% of all compounds tested hit in one or more screens of this group.
HCV inh – inhibitors of hepatitis C virus infection; actives 3.4% (n = 340,000); Huh7.5.1 HCVcc-Cre infection, luciferase reporter, 44 h; AID 651820; Potency, µM (series often up to 41.8 µM), for the others: at the top dose activity change, negative = inhibition, hits mostly inhibitors; active means well fitted inhibition curve with a large enough effect; inconclusive means small, poorly fitted or top-dose-only effect, or another doubt; inactive means no such curve, though single readings can be large or run the other way; further: potency means the concentration at half of the fitted maximal effect; on the % scale 0 is the no-effect control and ±100 the full control effect
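Infectious HCVcc-Cre (~0.5 moi) was added to cells just after compound, with cells seeded 4 h earlier at 1,000 per well. Luciferase activity after 44 h culture reported infection; substrate was incubated 15 min at room temperature before reading.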
Lassa entry inh – inhibitors of Lassa virus binding or cell entry | Potency, µM (top dose mostly 37.9 µM), without a hit: top-dose activity change, negative = inhibition, actives largely listed as inhibitors | Lassa virus pseudotype entry inhibition, cell reporter | actives 1.2% (n = 300,000); calls by dose curve; tested in HEK293 cells; further: potency means the concentration at half of the fitted maximal effect; on the % scale 0 is the no-effect control and ±100 the full control effect; nearly all actives have a fitted effect of over 50% in size
HCMV antiviral – inhibitors of human cytomegalovirus; HFF cells, HCMV-luciferase reporter, 72 h; stronger effect = lower value; activity change, negative = inhibition, % at 57.5 µM; actives 4.5% (n = 410,000); in the data active means activity change below about -60%; inconclusive means no clear call, values can overlap the other calls; inactive means above about -39%; further: on the % scale 0 is the no-effect control and ±100 the full control effect
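After 16 h attachment at 37C, HFF cells received test compound and HCMV-luciferase (1 PFU/cell); reporter luminescence read 72 h later, data normalized against buffer-only and known inhibitor Salinomycin.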
Marburg entry inh – blocks Marburg virus binding to or entry into cells | Potency, µM (highest dose often 37.8 µM), for inactives: at the top dose activity change, negative = inhibition, usual class: inhibitors | actives 1.8% (n = 300,000) | Marburg virus pseudotyped entry inhibition, cell reporter; calls by dose curve; tested in HEK293 cells; further: potency means the concentration at half of the fitted maximal effect; on the % scale 0 is the no-effect control and ±100 the full control effect
FMDV antiviral – blocks foot and mouth disease virus. AID 1159524. FMDV antiviral cell-based qHTS. actives 1.2% (n = 410,000). Potency, µM (titrated, usually from 57.9 µM), inactives show at the highest dose activity change, negative = inhibition, hits mostly inhibitors; calls by dose curve; tested in HEK293T cells; further: read-out not given here; potency means the concentration at half of the fitted maximal effect; on the % scale 0 is the no-effect control and ±100 the full control effect; nearly all actives have a fitted effect of over 45% in size
SARS PLP yeast – blocks SARS-CoV papain-like protease in a yeast assay. AID 485353. S. cerevisiae expressing SARS-CoV PLpro, growth rescue. Potency, µM (titrated, usually from 32.9 µM), for the others: at the top dose activity, positive = growth rescue, actives largely listed as activators. actives 0.19% (n = 330,000); calls by dose curve; further: potency means the concentration at half of the fitted maximal effect; 0% is about no effect; nearly all actives have a fitted effect of over 55% in size
The depositor's hits bear a star; ? = inconclusive; . = not tested or not shown; [ ] = another dose, or the depositor's remark.

SMILES | HCV inh | Lassa entry inh | HCMV antiviral | Marburg entry inh | FMDV antiviral | SARS PLP yeast
Cc1cc2nc(/C=C/c3cccnc3)[nH]c2cc1C | -7% | . | -92* | . | 50% | -3%
CCn1cc(/C=C/C(=O)Nc2ccn(Cc3c(F)c(F)cc(F)c3F)n2)cn1 | ? | 5% | -70* | ? | -9% | -13%
O=C(OCC(=O)N1CCc2ccccc21)c1c2c(nc3ccccc13)CCCCC2 | 2.8µM* | ? | ? | ? | 3% | -37%
CCOC(=O)/C(C#N)=C1\Nc2ccccc2N=C1N(CC(C)C)CC(C)C | -7% | -3% | -35 | ? | . | -24%
Cc1cc(C)c(CN2CCN(C(=O)Cn3cnc4c(NCc5ccccc5)ncnc43)CC2)c(C)c1 | ? | . | -31 | . | 8.9µM* | 1%
COCCN=C1N[C@@H](c2ccc(Br)cc2)C(C(=O)OC)=C(C)N1Cc1ccccc1 | 3.5µM* | . | -25 | . | -26% | 1%
O=C(Nc1ccnn1C1CCN(Cc2ccc(OC(F)F)cc2)CC1)C1CCCC1 | 22µM* | ? | -23 | ? | -25% | .
O=C(CCl)Nc1ccccc1Sc1ccccc1 | 14% | ? | -11 | ? | ? | 13µM*
O=C(Nc1cccc(-c2csc(Nc3ccc(Cl)cc3)n2)c1)c1ccccc1 | ? | . | -22 | . | -7% | -5%
O=C(Nc1nc(-c2ccccc2)cs1)c1ccco1 | -21% | -1%[46.1 µM] | 116 | -1%[46.1 µM] | -1% | -5%
O=C(COc1ccc(C(=O)c2ccc(F)cc2)cc1)Nc1cccc(S(=O)(=O)N2CCOCC2)c1 | 6.3µM* | ? | -18 | -43% | 32µM* | 3%
COc1ccccc1CNC(=O)c1cc2ccc3ccc(C)[nH]c3c2n1 | . | -1%[46.1 µM] | ? | . | 0% | .
C=CCN1c2ccccc2[C@]23CCC(=O)N(Cc4cc(OC)c(OC)c(OC)c4)C2=NC(C(=O)OC)=C(C(=O)OC)[C@H]13 | . | . | . | -7%[14.2 µM] | . | .
Cc1nn(Cc2cccc(C(=O)Nc3ccn(Cc4ccccc4F)n3)c2)c(C)c1[N+](=O)[O-] | 16% | 13% | 26 | ? | -28% | 1%
Clc1cccc(Cc2c(-c3ccco3)nc3ccc(Cl)cn23)c1 | . | . | -18 | . | 40µM* | .
Cc1cccn2c(=O)cc(COc3cccc(NC(=O)c4ccccc4F)c3)nc12 | . | 5%[46.1 µM] | -91* | . | -29% | .
COc1ccc(C(=O)Cc2cc(OC)c(OC)cc2C(=O)c2ccccc2F)cc1OC | 10µM* | . | -5 | . | -12% | 4%
O=C(CS(=O)(=O)c1cccc2nsnc12)NCc1ccccc1 | . | 0%[46.1 µM] | 1 | . | -29% | .
COc1cccc2c1C(=O)c1c(O)c3c(c(O)c1C2=O)CC(O)(C(C)=O)CC3OC1CC(O)C(O)C(C)O1 (stereo not given) | ? | ? | -101* | 1.4µM* | -7% | .
COc1cccc(CNC(=O)c2ccc(CN3CC(=O)N4CCCCC4C3=O)cc2)c1 (stereo not given) | . | -1%[46.1 µM] | -24 | . | -11% | .
CCCc1nn2c(=O)cc(COC(=O)CNC(=O)COc3ccc(C)cc3)nc2s1 | . | -11%[46.1 µM] | 8 | . | -19% | .
CCOC(=O)Nc1nnc(-c2cccc(OC)c2)s1 | -3% | -7% | -66* | 17% | 40% | -17%
CN1CCN(NC(=O)c2cc(-c3ccc(Br)s3)nc3ccccc23)CC1 | 10µM* | ? | -5 | ? | 0% | 2%
CCOC(=O)c1c(NC(=O)COC(=O)c2ccc(O)cc2)sc(C(=O)NC)c1C | ? | 1% | 0 | -8%[46.1 µM] | -21% | .
COc1ccc(CN(C(=O)c2nsc(Cl)c2Cl)C(C(=O)NC2CCCC2)c2ccc(OC)cc2)cc1 (stereo not given) | -8% | 21µM* | 12 | ? | -2% | -11%
SMILES | HCV inh | Lassa entry inh | HCMV antiviral | Marburg entry inh | FMDV antiviral | SARS PLP yeast
COc1cccc(-c2sc3ccc(OC)cc3c2-c2ccc(C(N)=O)cc2)c1 | 2.5µM* | . | 7 | . | -25% | 0%
Cc1c(C(=O)Nc2ccccc2F)cnn1-c1ccccc1 | 5% | . | 38 | . | 16% | -12%
CC(C)c1cnc2c(c1SCc1ccc([N+](=O)[O-])cc1)c(=O)n(C)c(=O)n2C | . | -5%[46.1 µM] | -35 | . | -26% | .
CCC(=O)N1CCc2cc(Br)cc(S(=O)(=O)N3CCC(C(=O)Nc4ccccc4CC)CC3)c21 | . | 15%[46.1 µM] | 12 | -1%[46.1 µM] | -28% | .
COc1ccc2c(c1)c1c(c(=O)n(CCc3ccccc3)c(=O)n1Cc1ccc(Cl)cc1)n2C | . | ? | 33 | . | -13% | .
CCc1c(C#N)sc(C(N)=O)c1CC | 13% | 23% | -74* | 20%[46.1 µM] | -19% | 1%
Cc1c(C(=O)NN)nn(-c2ccc(Cl)cc2)c(=O)c1C#N | 14µM* | -23% | -36 | ? | 13µM* | 1%
Clc1ccc(-c2nc3sccn3c2/C=N/OCc2ccc(Cl)c(Cl)c2)cc1 | . | . | . | . | -1% | .
O=C(C1COc2ccccc2O1)N(Cc1cccnc1)c1nc2ccc(Cl)cc2s1 (stereo not given) | . | 26%[46.1 µM] | 5 | . | 12% | .
COc1ccc(NC(=S)NCCc2ccccc2)c(OC)c1 | 22µM* | -1% | 6 | 1% | -3% | ?
COc1ccc(S(=O)(=O)N(CC(=O)NCc2ccncc2)Cc2ccccc2)cc1 | 3% | 13% | 5 | 9%[46.1 µM] | -28% | 3%
COc1ccc(C(=O)N/N=C/c2ccccc2OC(=O)c2ccccc2)cc1 | ? | ? | -97* | 13µM* | 61% | -2%
C[C@H]1CN([C@@H](C)CO)C(=O)c2cccc(NS(=O)(=O)c3ccc(F)cc3)c2O[C@H]1CN(C)Cc1ccc(Cl)c(Cl)c1 | -25% | . | 15 | . | -16% | -4%
COC(=O)c1ccccc1-c1cc(C)cc2c1OC(CNC(=O)C1CCCO1)C2 (stereo not given) | . | . | . | . | -2% | .
COc1ccc2cc(-c3nc4ccc(C(=O)O)cc4[nH]3)c(=O)oc2c1 | . | 10µM* | -16 | . | 1µM* | .
CCSc1ccccc1C(=O)N1CCN(c2nc3ccccc3s2)CC1 | . | -26%[46.1 µM] | -67* | . | ? | .
O=C(Cn1c(-c2cccs2)cc2cc(F)ccc21)NCCc1ccc(Cl)cc1 | . | 12%[46.1 µM] | -20 | ? | -12% | .
Cc1ccc([N+](=O)[O-])c(OCCN2C(=O)NC(C)(C)C2=O)c1 | -3% | 2% | -38 | -6% | -9% | 0%
COc1ccccc1CNC(=O)C1CCN(S(=O)(=O)c2c(C)noc2/C=C/c2c(C)cc(C)cc2C)CC1 | . | 27%[46.1 µM] | -24 | . | -13% | .
CCOc1ccc(N2CC(C(=O)Nc3cccc(S(=O)(=O)N4CCOCC4)c3)CC2=O)cc1 (stereo not given) | . | . | -19 | . | -6% | .
Cc1ccc(S(=O)(=O)c2nnn3c2nc(N2CCC(C)CC2)c2cc(Cl)ccc23)cc1C | . | . | 13 | ? | 7% | .

Compound activity from PubChem BioAssay.
